From PubChem BioAssay (NCATS)
Records with an inconclusive call do not appear. Where a call stands in place of a potency, no number is given. The source made the active and inactive calls. Calls come from the whole dose curve; as a rule, active = well fitted inhibition curve with a large enough effect; inconclusive = small, poorly fitted or top-dose-only effect; inactive = no such curve, though single readings can be large or run the other way. Where a SMILES comes first, the peptide text is derived from it. The star is where a group is joined. βNA = c1ccc2cc(N*)ccc2c1; Cbz = O=C(OCc1ccccc1)*
Potency is the fitted concentration of half-maximal effect.

What follows are compounds tested on Zika virus NS2B-NS3 protease (linked construct) (assay: Primary screen NINDS Rhodamine qHTS for Zika virus inhibitors (AID 1347160; note: nearly all actives have a fitted effect of over 55% in size)). Conditions: purified NS2B-NS3 protease, Rhodamine110 substrate fluorescence; series mostly up to 33.1 µM.
Summary of the method: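 Aprotinin served as in-plate control. Conditions: 25 nM linked NS2B-NS3, pH 8.0 Tris buffer, titrated compounds, 15 min preincubation and 15 min reaction with 1.5 microM Rhod110 substrate at room temperature.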
For `Cc1c(F)cc(C(=O)NC2CC2)cc1-c1ccc(C(=O)NCC(C)(C)C)cn1`, the Potency was “inactive”. With `CC1(C)O[C@H]2CC(=O)OC[C@@]23C1=C(O)C(=O)[C@]1(C)C3CC[C@@]2(C)[C@H](c3ccoc3)OC(=O)[C@H]3O[C@]321` (some centres not stated) the Potency was “inactive”. In the case of `CC/C=C/C(O)C(O)C1=C(C)C(=O)C2(O1)C(=O)NC(OC)(C(=O)c1ccccc1)C2O` (configuration not stated), the Potency was “inactive”. With `COc1cc(/C=C/C(=O)O[C@H]2C[C@@H]3C(C(=O)O)=CO[C@@H](O[C@@H]4O[C@H](CO)[C@@H](O)[C@H](O)[C@H]4O)[C@@H]3[C@H]2C)ccc1O` the Potency was “inactive”. With `CC(=O)O[C@@H]1[C@H](O[C@@H]2O[C@H](CO)[C@@H](O)[C@H](O)[C@H]2O)[C@@H](O[C@@H]2O[C@@H](C)[C@H](O)[C@@H](O[C@@H]3O[C@H](CO)[C@@H](O)[C@H](O)[C@H]3O)[C@H]2O)[C@H](OC(=O)[C@]23CCC(C)(C)C[C@H]2C2=CCC4[C@@]5(C)C[C@H](O)[C@H](O[C@@H]6O[C@H](C(=O)O)[C@@H](O)[C@H](O)[C@H]6O)[C@@](C)(C(=O)O)C5CC[C@@]4(C)[C@]2(C)CC3)O[C@@H]1C` (some centres not stated) the Potency was “inactive”. In the case of `CC(C)CC(NC(=O)OCc1ccccc1)C(=O)NC(CC(C)C)C(=O)NC(CCC(=O)O)C(=O)Nc1ccc2ccccc2c1` (stereo not drawn) (Cbz-Leu-Leu-Glu-βNA; configuration not given here), the Potency was 11.2 µM (active). `CC(=O)/C=C/C1C(C)CC(O[C@@H]2O[C@H](CO)[C@@H](O)[C@H](O)[C@H]2O)CC1(C)C` (some centres not stated) was tested, and the Potency was “inactive”. `Cc1c(-c2ccc3c(c2)OCO3)oc2ccc(C(O)C(C)O)cc12` (configuration not stated) was tested, and the Potency was “inactive”. `COC(=O)C1=CO[C@@H](O[C@@H]2O[C@H](CO)[C@@H](O)[C@H](O)[C@H]2O)/C(=C\CO)[C@@H]1CC(=O)OCCc1ccc(O)cc1` was tested, and the Potency was “inactive”. `C/C=C(\C)C(=O)O[C@H]1C=CC(=O)O[C@H]1/C=C/[C@H](O)[C@@H](C)O` was tested, and the Potency was “inactive”. In the case of `COC(=O)C(CC1(O)c2ccccc2N2C(=O)C(CC(C)C)NC21)n1cnc2ccccc2c1=O` (configuration not stated), the Potency was “inactive”. `COc1ccc(OC)c(C2C(C#N)=C(N)Oc3n[nH]c(-c4ccc5ccccc5c4)c32)c1` (configuration not stated) was tested, and the Potency was “inactive”. In the case of `C/C=C/C=C/C=C/C(=O)O[C@@H]1C=C(CO)[C@](O)(CO)[C@@]2(C)CCCC(C)(C)[C@H]12`, the Potency was “inactive”. For `CC1(C)CC[C@]2(C(=O)O[C@@H]3O[C@H](CO)[C@@H](O)[C@H](O)[C@H]3O)CC[C@]3(C)C(=CCC4[C@@]5(C)CC[C@H](O[C@@H]6O[C@H](C(=O)O)[C@@H](O)[C@H](O)[C@H]6OC6OC(CO)C(O)C(O)C6O)C(C)(C)C5CC[C@]43C)[C@@H]2C1` (some centres not stated), the Potency was “inactive”. For `COc1cc(C)c(C(=O)O[C@@H]2[C@H](O)[C@@H](CO)O[C@H]2n2ccc(=O)[nH]c2=O)c(OC)c1`, the Potency was “inactive”. `NC[C@H]1CCC[C@@H](CNC(=O)[C@@H](Cc2c[nH]c3ccccc23)NC(=O)N2CCC3(C=Cc4ccccc43)CC2)C1` was tested, and the Potency was “inactive”. In the case of `C[C@H]1CC[C@@]2(OC1)O[C@H]1CC3C4CC[C@H]5C[C@@H](O)CC[C@]5(C)C4CC(=O)[C@]3(C)[C@H]1[C@@H]2C` (some centres not stated), the Potency was “inactive”. With `CC(C)=CC1C[C@](C)(O)[C@@H]2[C@H]3CCC4[C@@]5(C)CC[C@H](O[C@@H]6OC[C@H](O)[C@H](O[C@@H]7O[C@H](CO[C@@H]8O[C@H](CO)[C@@H](O)[C@H](O)[C@H]8O)[C@@H](O)[C@H](O)[C@H]7O)[C@H]6O[C@@H]6O[C@@H](C)[C@H](O)[C@@H](O)[C@H]6O)C(C)(C)[C@@H]5CC[C@@]4(C)[C@@]34CO[C@@]2(C4)O1` (some centres not stated) the Potency was “inactive”. `C[C@]12CC/C(=N\OCC(=O)O)C=C1CC[C@@H]1[C@@H]2[C@@H](O)C[C@@]2(C)[C@H]1CC[C@]2(O)C(=O)CO` was tested, and the Potency was “inactive”. For `CC1(C)COC(=O)[C@@H]1O[C@@H]1O[C@H](CO)[C@@H](O)[C@H](O)[C@H]1O`, the Potency was “inactive”. For `COC(=O)C(CC1CCCC1)c1ccc(S(C)(=O)=O)cc1` (configuration not stated), the Potency was “inactive”. With `CC1(C)OC(=O)C=C[C@@]2(C)C1CC(=O)[C@]1(C)C2CC[C@@]2(C)[C@H](c3ccoc3)OC(=O)[C@H]3O[C@]321` (some centres not stated) the Potency was “inactive”. `CC1(C)[C@H]2C[C@H](C/C=C\CCCC(=O)O)[C@@H](NC(=O)c3csc4ccc(O)cc34)[C@@H]1C2` was tested, and the Potency was “inactive”. In the case of `COc1c2c(c(C)c3c1C(=O)OC3)OC1(C)CC(O)C34OC(OC)(CCC3(C)C1C2)OC4(C)CO` (configuration not stated), the Potency was “inactive”. With `O=C(O)/C=C/c1ccc2occc2c1O[C@@H]1O[C@H](CO)[C@@H](O)[C@H](O)[C@H]1O` the Potency was “inactive”. `COc1cc(C(=O)OC[C@H]2O[C@@H](OC(C)(C)C(=O)O)[C@H](O)[C@@H](O)[C@@H]2O)cc(OC)c1O` was tested, and the Potency was “inactive”. With `C=CC(C)(O)C1CC2C3(C)CCCC(C)(C)C3C(O)C(O)C2(C)O1` (configuration not stated) the Potency was “inactive”. `CC(=O)NC(Cc1c[nH]c2ccccc(=O)c12)C(=O)O` (configuration not stated) was tested, and the Potency was 15.8 µM (active). In the case of `COc1ccc(CCC(=O)c2c(O)cc(O[C@@H]3O[C@H](CO)[C@@H](O)[C@H](O)[C@H]3O[C@@H]3O[C@@H](C)[C@H](O)[C@@H](O)[C@H]3O)cc2O)cc1O`, the Potency was “inactive”. With `FC(F)(F)Oc1ccc(-c2ccc3nnc(C(F)(F)F)n3c2)cc1` the Potency was “inactive”. With `COc1cc2c(cc1O)CC(O)(CO)C(CO)C2c1ccc(OC2OC(CO)C(O)C(O)C2O)c(OC)c1` (configuration not stated) the Potency was “inactive”. `COc1cc(O)cc(O[C@@H]2O[C@H](CO)[C@@H](O[C@@H]3OC[C@](O)(CO)[C@H]3O)[C@H](O)[C@H]2O)c1OC` was tested, and the Potency was “inactive”. With `C=C1C(=O)OC2CC(COC(=O)C(C)C)=C(C(C)CCCOC(C)=O)[C@@H](OC(C)=O)C12` (some centres not stated) the Potency was “inactive”. In the case of `COc1cc(/C=C/C(=O)OC[C@H]2O[C@@H](OC3CC(C)=C(C(=O)O)C(C)(C)C3)[C@H](O)[C@@H](O)[C@@H]2O)cc(OC)c1O` (some centres not stated), the Potency was “inactive”. With `CC1CC2(O)OC(=O)C3=C2C(CCC3)[C@@]12C[C@@H](c1ccoc1)OC2=O` (some centres not stated) the Potency was “inactive”. `C[C@@H]1O[C@@H](O[C@@H]2\C=C/C=C\C=C/C=C\C[C@H](C)OC(=O)/C=C\[C@H]3O[C@@H]3C[C@H](O)C[C@]3(O)C[C@@H](O)[C@@H](C(=O)O)[C@H](C2)O3)[C@H](O)[C@H](N)[C@@H]1O` was tested, and the Potency was “inactive”. With `O=C(O)c1ccc(NC(=O)[C@H](CC2CCCC2)n2cnc(C(F)(F)F)c2)nc1` the Potency was “inactive”.
